Results published in PubChem BioAssay (NCI).
Compounds without any hit were thinned out: in the full panel of roughly 83,000, 20% have a hit.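 Percent growth is the endpoint: 0 to 100 indicates growth inhibition (40 means 60% inhibition), 0 means no net growth, and negative values indicate cell death.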 Calls of active or inactive are those of the source. How the source made its calls: active means growth percent below 10; inactive means the rest.

Columns and labels:
Assay in all cases: NCI-60 one-dose screen, 48 h (100 = growth as untreated, 0 = no growth, -100 = all killed)
SK-MEL-2 melanoma = details: 10 µM
EKVX NSCLC = details: 10 µM
SN12C renal = details: 10 µM
UO-31 renal = details: 10 µM
TK-10 renal = details: 10 µM unless noted
CAKI-1 renal = details: 10 µM
A498 renal = details: 10 µM
CCRF-CEM leukemia = details: 10 µM
MOLT-4 leukemia = details: 10 µM
SR leukemia = details: 10 µM
RPMI-8226 leukemia = details: 10 µM
OVCAR-8 ovarian = details: 10 µM
OVCAR-5 ovarian = details: 10 µM
OVCAR-4 ovarian = details: 10 µM
SK-OV-3 ovarian = details: 10 µM
IGROV1 ovarian = details: 10 µM
OVCAR-3 ovarian = details: 10 µM
HS 578T breast = details: 10 µM
NCI/ADR-RES ovarian = details: 10 µM
ACHN renal = details: 10 µM

Measured: growth

CCOC(=O)c1coc(C(=O)OCC)c1C(=O)OCC
inactive: SK-MEL-2 melanoma 126% | EKVX NSCLC 100% | SN12C renal 112% | UO-31 renal 96.5% | TK-10 renal 118% | CAKI-1 renal 102% | A498 renal 92.2% | CCRF-CEM leukemia 112% | MOLT-4 leukemia 98.6% | SR leukemia 113% | RPMI-8226 leukemia 126% | OVCAR-8 ovarian 118% | OVCAR-5 ovarian 114% | OVCAR-4 ovarian 119% | SK-OV-3 ovarian 120% | IGROV1 ovarian 112% | OVCAR-3 ovarian 111% | HS 578T breast 117% | NCI/ADR-RES ovarian 119%

Cc1ccc(Cl)cc1NC(=O)N(C)CCO
inactive: SK-MEL-2 melanoma 97.4% | EKVX NSCLC 116% | SN12C renal 105% | UO-31 renal 76% | TK-10 renal 126% | ACHN renal 103% | A498 renal 111% | CCRF-CEM leukemia 98.7% | SR leukemia 113% | RPMI-8226 leukemia 97.4% | OVCAR-8 ovarian 112% | OVCAR-5 ovarian 111% | OVCAR-4 ovarian 136% | SK-OV-3 ovarian 114% | IGROV1 ovarian 93% | OVCAR-3 ovarian 130% | HS 578T breast 236% | NCI/ADR-RES ovarian 112%

O=C(O)c1cc([N+](=O)[O-])ccc1Cl
inactive: SK-MEL-2 melanoma 97.3% | EKVX NSCLC 118% | SN12C renal 95.6% | UO-31 renal 79.9% | TK-10 renal 81.2% | ACHN renal 105% | A498 renal 106% | CCRF-CEM leukemia 114% | MOLT-4 leukemia 73.2% | SR leukemia 88.4% | RPMI-8226 leukemia 88.8% | OVCAR-8 ovarian 96.1% | OVCAR-5 ovarian 104% | OVCAR-4 ovarian 107% | SK-OV-3 ovarian 106% | IGROV1 ovarian 117% | OVCAR-3 ovarian 115% | NCI/ADR-RES ovarian 103%

COc1cc(-c2ccc(NC(=O)NC3CC3)c(OC)c2)ccc1NC(=O)NC1CC1
inactive: SK-MEL-2 melanoma 96.3% | EKVX NSCLC 94.6% | SN12C renal 91.6% | UO-31 renal 46.5% | TK-10 renal 99.6% | ACHN renal 63.8% | A498 renal 59.3% | CCRF-CEM leukemia 47.8% | MOLT-4 leukemia 38.1% | RPMI-8226 leukemia 36.2% | OVCAR-8 ovarian 57.9% | OVCAR-5 ovarian 101% | OVCAR-4 ovarian 80.4% | SK-OV-3 ovarian 75.5% | IGROV1 ovarian 83.8% | OVCAR-3 ovarian 97.3% | HS 578T breast 81.5% | NCI/ADR-RES ovarian 90.3%
active: SR leukemia 1.38%

O=C(NN=C1CCCCC1)C(=O)NN=C1CCCCC1
inactive: SK-MEL-2 melanoma 91.2% | EKVX NSCLC 109% | SN12C renal 106% | UO-31 renal 95.6% | TK-10 renal 99% | ACHN renal 109% | A498 renal 119% | CCRF-CEM leukemia 85.6% | MOLT-4 leukemia 90.9% | RPMI-8226 leukemia 99.6% | OVCAR-8 ovarian 100% | OVCAR-5 ovarian 105% | OVCAR-4 ovarian 115% | SK-OV-3 ovarian 101% | IGROV1 ovarian 127% | OVCAR-3 ovarian 123% | HS 578T breast 115% | NCI/ADR-RES ovarian 114%

C=CCNC(=O)c1ccc(OC)cc1
inactive: SK-MEL-2 melanoma 97.6% | EKVX NSCLC 109% | SN12C renal 99.1% | UO-31 renal 74.7% | TK-10 renal 120% | ACHN renal 106% | A498 renal 133% | CCRF-CEM leukemia 98.4% | SR leukemia 110% | RPMI-8226 leukemia 92.4% | OVCAR-8 ovarian 107% | OVCAR-4 ovarian 134% | SK-OV-3 ovarian 116% | IGROV1 ovarian 96.2% | OVCAR-3 ovarian 121% | HS 578T breast 221% | NCI/ADR-RES ovarian 101%

CCOc1ccc(/C=C/C(=O)c2ccccc2)cc1
inactive: SK-MEL-2 melanoma 91.9% | EKVX NSCLC 107% | SN12C renal 95.7% | UO-31 renal 84% | TK-10 renal 97.6% | ACHN renal 108% | A498 renal 88.8% | CCRF-CEM leukemia 55.9% | MOLT-4 leukemia 77.6% | SR leukemia 40.6% | OVCAR-8 ovarian 95.6% | OVCAR-5 ovarian 106% | OVCAR-4 ovarian 102% | SK-OV-3 ovarian 103% | IGROV1 ovarian 74.8% | OVCAR-3 ovarian 93.7% | HS 578T breast 120% | NCI/ADR-RES ovarian 105%
active: RPMI-8226 leukemia 9.27%

CC1OC(Oc2c(-c3ccc(O)c(O)c3)oc3cc(O)cc(O)c3c2=O)C(O)C(O)C1O (stereo unspecified)
inactive: SK-MEL-2 melanoma 104% | EKVX NSCLC 110% | SN12C renal 102% | UO-31 renal 92.5% | TK-10 renal 103% | ACHN renal 113% | A498 renal 99.5% | CCRF-CEM leukemia 106% | MOLT-4 leukemia 108% | SR leukemia 106% | RPMI-8226 leukemia 105% | OVCAR-8 ovarian 106% | OVCAR-5 ovarian 108% | SK-OV-3 ovarian 108% | IGROV1 ovarian 107% | OVCAR-3 ovarian 103% | HS 578T breast 105% | NCI/ADR-RES ovarian 111%

O=C(c1ccc(Cl)cc1)c1ccccc1Cl
inactive: SK-MEL-2 melanoma 103% | EKVX NSCLC 96.9% | SN12C renal 94.7% | UO-31 renal 72.2% | TK-10 renal 90.9% | ACHN renal 95% | A498 renal 126% | CCRF-CEM leukemia 90.5% | MOLT-4 leukemia 87.1% | SR leukemia 95.9% | RPMI-8226 leukemia 82.8% | OVCAR-8 ovarian 89.6% | OVCAR-4 ovarian 97% | SK-OV-3 ovarian 96.3% | IGROV1 ovarian 87.9% | OVCAR-3 ovarian 118%

C[N+](C)=c1ccc2nc3c(cc(Nc4ccccc4)c4ccccc43)oc-2c1
active: OVCAR-3 ovarian -28.6%
inactive: SK-MEL-2 melanoma 10.9% | EKVX NSCLC 90.2% | SN12C renal 79.9% | UO-31 renal 59.1% | TK-10 renal 106% | ACHN renal 82.1% | A498 renal 51% | CCRF-CEM leukemia 57.8% | MOLT-4 leukemia 38% | SR leukemia 22.1% | RPMI-8226 leukemia 31.7% | OVCAR-8 ovarian 54.4% | OVCAR-5 ovarian 80.7% | OVCAR-4 ovarian 21.3% | SK-OV-3 ovarian 65.3% | IGROV1 ovarian 67.3% | HS 578T breast 63.6% | NCI/ADR-RES ovarian 57.3%

C#Cc1cccc(NC(=O)c2ccc(Cl)cc2Cl)c1
inactive: SK-MEL-2 melanoma 98.6% | EKVX NSCLC 91.3% | SN12C renal 95.7% | UO-31 renal 91.7% | TK-10 renal 106% | ACHN renal 93.5% | A498 renal 102% | CCRF-CEM leukemia 88.2% | MOLT-4 leukemia 82.1% | SR leukemia 115% | RPMI-8226 leukemia 78.1% | OVCAR-8 ovarian 105% | OVCAR-5 ovarian 110% | OVCAR-4 ovarian 95.5% | SK-OV-3 ovarian 95.5% | IGROV1 ovarian 115% | OVCAR-3 ovarian 109% | HS 578T breast 108% | NCI/ADR-RES ovarian 104%

Nc1ccc(N)c([N+](=O)[O-])c1
inactive: SK-MEL-2 melanoma 115% | EKVX NSCLC 110% | SN12C renal 97.8% | UO-31 renal 88.2% | TK-10 renal 130% | ACHN renal 102% | A498 renal 100% | CCRF-CEM leukemia 107% | MOLT-4 leukemia 104% | SR leukemia 115% | RPMI-8226 leukemia 98.8% | OVCAR-8 ovarian 111% | OVCAR-5 ovarian 104% | SK-OV-3 ovarian 113% | IGROV1 ovarian 113% | OVCAR-3 ovarian 106% | HS 578T breast 105% | NCI/ADR-RES ovarian 107%

N/N=C(/Cc1ccccc1)NNC(N)=S
inactive: SK-MEL-2 melanoma 104% | EKVX NSCLC 91.9% | SN12C renal 104% | UO-31 renal 81.4% | TK-10 renal 118% | ACHN renal 104% | A498 renal 87.5% | CCRF-CEM leukemia 93.8% | MOLT-4 leukemia 98.4% | SR leukemia 99.2% | RPMI-8226 leukemia 100% | OVCAR-8 ovarian 108% | OVCAR-5 ovarian 111% | OVCAR-4 ovarian 101% | SK-OV-3 ovarian 106% | IGROV1 ovarian 95.2% | OVCAR-3 ovarian 111% | HS 578T breast 106% | NCI/ADR-RES ovarian 107%

O=[N+]([O-])c1ccc(N=Nc2ccc(O)c3ccccc23)cc1
active: OVCAR-3 ovarian -0.85% | HS 578T breast 1.22%
inactive: SK-MEL-2 melanoma 43.2% | EKVX NSCLC 60% | SN12C renal 35.3% | UO-31 renal 24% | TK-10 renal 76.1% | ACHN renal 47.3% | A498 renal 71.8% | MOLT-4 leukemia 31.5% | RPMI-8226 leukemia 28.5% | OVCAR-8 ovarian 10.6% | OVCAR-5 ovarian 124% | OVCAR-4 ovarian 40.1% | SK-OV-3 ovarian 92% | IGROV1 ovarian 38.1% | NCI/ADR-RES ovarian 28.1%

CCOC(=O)c1cc2cccc(OC)c2oc1=O
inactive: SK-MEL-2 melanoma 74.9% | EKVX NSCLC 107% | SN12C renal 107% | UO-31 renal 105% | TK-10 renal 110% | ACHN renal 117% | CCRF-CEM leukemia 91.7% | MOLT-4 leukemia 89.9% | SR leukemia 104% | RPMI-8226 leukemia 95.4% | OVCAR-8 ovarian 116% | OVCAR-5 ovarian 114% | OVCAR-4 ovarian 109% | SK-OV-3 ovarian 117% | IGROV1 ovarian 108% | OVCAR-3 ovarian 138% | HS 578T breast 121% | NCI/ADR-RES ovarian 111%

CC(=O)OCCC(C)CCC=C(C)C (stereo unspecified)
inactive: SK-MEL-2 melanoma 98.1% | EKVX NSCLC 100% | SN12C renal 101% | UO-31 renal 88% | TK-10 renal 106% | ACHN renal 104% | A498 renal 100% | CCRF-CEM leukemia 104% | MOLT-4 leukemia 114% | RPMI-8226 leukemia 95% | OVCAR-8 ovarian 102% | OVCAR-5 ovarian 102% | OVCAR-4 ovarian 107% | SK-OV-3 ovarian 111% | IGROV1 ovarian 112% | OVCAR-3 ovarian 121% | HS 578T breast 104% | NCI/ADR-RES ovarian 107%

CCOC(=O)CSc1c([N+](=O)[O-])ncn1C
inactive: SK-MEL-2 melanoma 95.4% | EKVX NSCLC 95.6% | SN12C renal 102% | UO-31 renal 89.8% | TK-10 renal 94.2% | ACHN renal 101% | A498 renal 114% | CCRF-CEM leukemia 94.8% | MOLT-4 leukemia 94.8% | SR leukemia 86.4% | RPMI-8226 leukemia 99.7% | OVCAR-8 ovarian 103% | OVCAR-5 ovarian 91.8% | OVCAR-4 ovarian 105% | SK-OV-3 ovarian 110% | IGROV1 ovarian 95.5% | OVCAR-3 ovarian 103% | HS 578T breast 103% | NCI/ADR-RES ovarian 101%

O=[N+]([O-])c1ccc(S(=O)(=O)NN=C2CCCCC2)cc1
inactive: SK-MEL-2 melanoma 147% | EKVX NSCLC 104% | SN12C renal 103% | UO-31 renal 67.8% | TK-10 renal 128% | ACHN renal 100% | A498 renal 123% | MOLT-4 leukemia 98.7% | SR leukemia 96.9% | RPMI-8226 leukemia 110% | OVCAR-8 ovarian 101% | OVCAR-5 ovarian 114% | OVCAR-4 ovarian 99.5% | SK-OV-3 ovarian 100% | IGROV1 ovarian 103% | OVCAR-3 ovarian 114% | NCI/ADR-RES ovarian 115%
